# This is part of a sample that, as a whole, favours compounds with a hit. Of some 79,000 tested, about 15% had one in any assay. Values without a mark were called inactive. The source made the active and inactive calls. No stated cut-off is given here; in the data, active means growth inhibition above about 70%; inactive means the rest.
# Legend:
# [1] = NCI Yeast Anticancer Drug Screen. Data for the rad50 strain (AID 155);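 further: 0% = growth of vehicle-only cultures of the same strain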; conditions: S. cerevisiae rad50 strain growth inhibition, hits give high values
# Procedure, shortened: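 Genetically altered yeast (DNA repair pathway); compound treatment; growth inhibition vs vehicle ctrl.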
# [2] = NCI Yeast Anticancer Drug Screen. Data for the mec2-1 strain (AID 157); conditions: S. cerevisiae mec2-1 strain, hits give high values
# Procedure, shortened: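 Strain: mec2-1 (DNA repair/cell cycle alteration). Compound exposure, then growth measured; inhibition expressed relative to vehicle.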
# [3] = NCI Yeast Anticancer Drug Screen. Data for the sgs1 mgt1 strain (AID 161);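 further: 0% = growth of cultures given vehicle only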; conditions: S. cerevisiae sgs1 mgt1 strain, hits give high values
# Procedure, shortened: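 Read-out: growth inhibition vs vehicle controls. Cells: mutant yeast strain deficient in DNA damage repair.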
# [4] = NCI Yeast Anticancer Drug Screen. Data for the cln2 rad14 strain (AID 165);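 further: 0% = growth equal to vehicle treated cultures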; conditions: S. cerevisiae cln2 rad14 strain, hits give high values
# Procedure, shortened: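 Compounds are applied to the cln2 rad14 yeast strain, and growth is then compared with that of vehicle-treated cultures to give inhibition.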
# [5] = NCI Yeast Anticancer Drug Screen. Data for the bub3 strain (AID 167); conditions: S. cerevisiae bub3 mutant strain, hits give high values
# Procedure, shortened: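 Yeast carrying a defined mutation is treated with each compound, and growth is compared with that of vehicle-exposed cells to give inhibition.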
# [6] = NCI Yeast Anticancer Drug Screen. Data for the mlh1 rad18 strain (AID 175); conditions: S. cerevisiae mlh1 rad18 strain growth inhibition, hits give high values
# Procedure, shortened: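 Read-out is yeast growth inhibition, calculated against vehicle-only controls. The compound was applied to a strain engineered with DNA damage repair alterations.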
# [7] = at 5.0 µM (retest, dose inferred, filed as 0.5)
# [8] = at 50.0 µM (retest, dose inferred, filed as 5.0)
Structure (SMILES),"growth inhibition [1, 7]","growth inhibition [1, 8]",growth inhibition ([1]; at 50.0 µM),"growth inhibition [2, 7] [%]","growth inhibition [2, 8]",growth inhibition ([2]; at 50.0 µM),"growth inhibition [3, 7]","growth inhibition [3, 8]",growth inhibition ([3]; at 50.0 µM),"growth inhibition [4, 7] [%]","growth inhibition [4, 8]",growth inhibition ([4]; at 50.0 µM),"growth inhibition [5, 7]","growth inhibition [5, 8]",growth inhibition ([5]; at 50.0 µM),"growth inhibition [6, 7]","growth inhibition [6, 8]",growth inhibition ([6]; at 50.0 µM)
O=C1OC(C2OC(=O)C(=O)C2C(=O)c2ccc(Cl)c(Cl)c2)C(C(=O)c2ccc(Cl)c(Cl)c2)C1=O (configuration not stated),7%,97% (active),94.5% (active),10,93% (active),63.8%,14%,97% (active),74.3% (active),4,84% (active),34.5%,-34%,92% (active),55.2%,12%,98% (active),96.2% (active)
CC(=O)Nc1nnc(-c2coc3ccccc3c2=O)s1,7%,0%,50.9%,4,3%,6.25%,1%,-3%,20.4%,9,1%,10.7%,4%,1%,15.4%,2%,-4%,12.1%
CCCCCCCCCCCCSC1=C(N)C(=O)c2ccccc2C1=O,3%,2%,8.35%,0,3%,11.1%,8%,-5%,-9.05%,-3,0%,32.3%,-1%,-1%,11.3%,0%,5%,53%
N#CC1=C(N)OC(c2ccccc2)=C(C#N)C1c1ccccc1[N+](=O)[O-] (configuration not stated),5%,5%,-8.2%,9,8%,38.1%,12%,-8%,22.7%,11,5%,72.5% (active),-1%,-4%,39.1%,2%,7%,23.3%
CN(C)c1ccc(/C=C2/Oc3ccc(Cl)cc3C2=O)cc1,-2%,98% (active),87.8% (active),25,98% (active),90.7% (active),-5%,97% (active),89.5% (active),28,97% (active),89% (active),-24%,98% (active),89.9% (active),19%,97% (active),86% (active)
O=[N+]([O-])c1cc(I)cc(/C=N/NS(=O)(=O)c2ccc(F)cc2)c1O,16%,36%,84.2% (active),12,31%,77.7% (active),19%,47%,89.5% (active),0,15%,77.8% (active),3%,17%,53%,17%,45%,93% (active)
CCCCCC(=O)NNc1ccccc1,18%,89% (active),85.3% (active),1,76% (active),42.6%,5%,48%,80% (active),0,51%,78% (active),9%,95% (active),83.1% (active),22%,93% (active),90.8% (active)
O=[N+]([O-])c1ccc(O)c(/C=N\NC(=S)Nc2ccc3cn[nH]c3c2)c1,-2%,33%,74.3% (active),1,20%,47.2%,11%,37%,41.2%,-17,37%,32.6%,-2%,52%,49.1%,12%,41%,30.8%
COC(=O)c1c2oc3c(C(=O)OC)cccc3nc-2cc(N)c1=O,0%,19%,30.2%,22,56%,25.7%,6%,22%,8.8%,-5,-2%,-46.5%,49%,59%,66.5%,3%,44%,22.5%
CC1=NN(c2nc(N)nc(NS(=O)(=O)c3cc(C)c(Cl)cc3S)n2)C(C)(C)C1,29%,13%,9.1%,-1,-12%,-9.55%,-2%,9%,35.9%,4,10%,46.2%,11%,-17%,9.85%,-3%,4%,20%
Cc1[nH]nc(C(=O)N/N=C/c2cccs2)c1N=NN(C)C,73% (active),96% (active),97.2% (active),15,98% (active),82.9% (active),19%,73% (active),97% (active),-3,96% (active),99.3% (active),-1%,95% (active),87.6% (active),80% (active),98% (active),99% (active)
CCOC(=O)C(CC)(CCc1ccccc1[N+](=O)[O-])C(=O)OCC,8%,-24%,61.2%,-3,-2%,-6.6%,9%,37%,39.2%,0,-17%,-18.1%,6%,24%,75.9% (active),17%,13%,60.9%
N#C/C(=C\C(Cl)=C/c1ccccc1)C(N)=S,68%,97% (active),50.1%,45,99% (active),40.5%,91% (active),98% (active),43.2%,16,95% (active),98% (active),79% (active),98% (active),99% (active),86% (active),98% (active),40.4%
CCCC1c2ccc(O)cc2CC1c1ccc(O)cc1 (configuration not stated),-1%,99% (active),99.2% (active),-4,99% (active),99.4% (active),-3%,99% (active),99.5% (active),11,99% (active),52.4%,-1%,99% (active),98.7% (active),1%,99% (active),98.5% (active)
COc1cc(C(c2cc3c(cc2OC(C)=O)OCO3)C(C(C)=O)C(C)=O)cc(OC)c1OC(C)=O (configuration not stated),7%,18%,3.7%,-4,18%,5%,-5%,0%,-18.9%,-1,1%,-16.4%,8%,13%,8.75%,3%,11%,-4.2%
Cc1ccc(NC(=S)N(CCC#N)C2CCCCC2)cc1C,-12%,-10%,21.9%,-22,-21%,-7.55%,-6%,10%,10.3%,-2,3%,0.5%,7%,7%,1.85%,-27%,-28%,14.6%
O=c1[nH]c2c([N+](=O)[O-])cc(Cl)cc2nc1/C=C(\O)c1ccc2ccccc2c1,-4%,95% (active),74.3% (active),7,98% (active),72.9% (active),-8%,95% (active),90.1% (active),6,94% (active),49.1%,-9%,97% (active),70% (active),25%,96% (active),71.5% (active)
CC(=O)OC1SC(C)(C)n2c1nc1ccccc1c2=O (configuration not stated),1%,56%,44.1%,-5,53%,23.7%,6%,51%,41%,-8,43%,69.4%,1%,39%,18.8%,2%,50%,72% (active)
CC(C)NC(=O)OCc1c2c(n(C)c1COC(=O)NC(C)C)-c1ccccc1CC2,77% (active),97% (active),98.2% (active),14,98% (active),98.6% (active),13%,97% (active),98.4% (active),-5,97% (active),97.8% (active),4%,98% (active),97.6% (active),26%,96% (active),98.2% (active)
